Reference: PubChem BioAssay
Where “and” joins values, the source holds several entries; their conditions need not be identical. Equal values may be shown once. This is one part of the list. Calls of active or inactive are those of the source. Rule as the data show it, unless noted: active = inhibition above about 30%; inactive = the rest.

Legend:
[1] = target: Nuclear receptor coactivator 3 (Homo sapiens) (UniProt Q9Y6Q9); assay: NCOA3 GAL4-fusion reporter inhibition – cell-based, luminescence, quadruplicate, confirmation (AID 588792;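 active = mean inhibition over 43.08%, the solvent-only control mean plus 3 SD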;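 also: 0% = DMSO treated cells and 100% = gossypol at 36 µM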); conditions: HEK293 GAL4-SRC3 luciferase reporter, at 3.6 µM, active compounds read high
[2] = test system: transactivating tegument protein VP16 (Human herpesvirus 1), Gal4-VP16 luciferase reporter; assay: repression of VP16-driven luciferase reporter – cell-based, luminescence, high throughput, counter-screen for SRC3 inhibitor project (AID 588794); conditions: mammalian cells, at 3.6 µM, active compounds read high
[3] = StAR promoter reporter inhibitors, counter-screen for LRH-1 inverse agonist project, cell-based, luminescence, high throughput (AID 651611; in the data active = inhibition above about 28%); conditions: StAR promoter luciferase reporter counterscreen, at 3.6 µM, active compounds read high
[4] = target: Nuclear receptor subfamily 5 group A member 2 (Homo sapiens) (UniProt O00482); assay: NR5A2 activity suppression in reporter cells – cell-based, luminescence, confirmation (AID 651613; in the data active = inhibition above about 42%;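 also: HEK293T cells co-transfected with LRH-1 and StAR promoter luciferase reporter; 0% = vehicle wells and 100% = parental cells lacking receptor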); conditions: cell-based LRH-1 luciferase reporter, inverse agonism; at 3.6 µM; active compounds read high
[5] = target: Steroidogenic factor 1 (Homo sapiens) (UniProt Q13285); assay: inverse agonism at SF1 nuclear receptor – cell-based, luminescence, high throughput, counter-screen for LRH-1 inverse agonist project (AID 651614; in the data active = inhibition above about 44%;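 also: cells cotransfected with StAR promoter reporter and SF1 expression vector; 0% = vehicle on cells with receptor and 100% = vehicle on cells lacking receptor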); conditions: cell-based SF1 luciferase reporter, at 3.6 µM, active compounds read high
[6] = compounds suppressing VP16-driven luciferase signal – cell-based, luminescence, high throughput, counter-screen for LRH-1 inverse agonist project (AID 651615; in the data active = inhibition above about 33%); conditions: Gal4-VP16 luciferase reporter cells, at 3.6 µM, active compounds read high
[7] = target: Nuclear receptor coactivator 1 (Homo sapiens) (UniProt Q15788); assay: NCOA1 GAL4-fusion reporter inhibition – cell-based, luminescence, quadruplicate, confirmation (AID 588820;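 active = mean inhibition above 46.68%, the untreated control wells mean plus 3 SD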;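 also: 0% = DMSO wells and 100% = gossypol 36 µM treated wells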); conditions: HEK293 GAL4-SRC1 luciferase reporter, at 3.6 µM, active compounds read high
[8] = repression of VP16-driven luciferase reporter – cell-based, luminescence, high throughput, counter-screen for SRC1 inhibitor project (AID 588824; in the data active = inhibition above about 25%); conditions: cell-based VP16 transactivation luciferase luminescence; at 3.6 µM; active compounds read high
[9] = test system: transactivating tegument protein VP16 (Human herpesvirus 1); assay: compounds suppressing VP16-driven luciferase signal – cell-based, luminescence, single concentration, counter-screen for SRC2 inhibitor project (AID 652007; in the data active = inhibition above about 36%); conditions: cell-based VP16 transactivation luciferase reporter, at 8.9 µM, active compounds read high
[10] = target: Nuclear receptor coactivator 2 (Homo sapiens) (UniProt Q15596); assay: inhibition of GAL4-SRC2 driven luciferase expression – cell-based, luminescence, HEK293, triplicate, confirmation (AID 652008;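 active = mean inhibition above 46.5%, the solvent-only control mean plus 3 SD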;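 also: 0% = DMSO-treated cells and 100% = Gossypol at 36 µM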); conditions: HEK293 GAL4-SRC2 luciferase reporter, at 8.9 µM, active compounds read high
[11] = VP16-driven transactivation reporter suppression – cell-based, luminescence, HEK293, counter-screen for COUP-TFII antagonist project (AID 687007; in the data active = inhibition above about 13%); conditions: HEK293 Gal4-VP16 luciferase reporter, at 8.5 µM, active compounds read high
[12] = target: COUP transcription factor 2 (Homo sapiens) (UniProt P24468); assay: retest of COUP-TFII reporter suppressors – cell-based, luciferase reporter, HEK293, triplicate, confirmation (AID 687008;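 active = mean inhibition over three repeats above a set limit taken from the earlier primary screen, cut at about 38% in these data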;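 also: 100% = cells given the luciferase reporter alone without the COUP-TF2 vector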); conditions: HEK293 NGFI-A luciferase reporter, luminescence; at 8.5 µM; active compounds read high

Measured: inhibition

Sequence of Nuclear receptor coactivator 3 (Homo sapiens) (Q9Y6Q9 whole entry, looked up, the tested form may be a part): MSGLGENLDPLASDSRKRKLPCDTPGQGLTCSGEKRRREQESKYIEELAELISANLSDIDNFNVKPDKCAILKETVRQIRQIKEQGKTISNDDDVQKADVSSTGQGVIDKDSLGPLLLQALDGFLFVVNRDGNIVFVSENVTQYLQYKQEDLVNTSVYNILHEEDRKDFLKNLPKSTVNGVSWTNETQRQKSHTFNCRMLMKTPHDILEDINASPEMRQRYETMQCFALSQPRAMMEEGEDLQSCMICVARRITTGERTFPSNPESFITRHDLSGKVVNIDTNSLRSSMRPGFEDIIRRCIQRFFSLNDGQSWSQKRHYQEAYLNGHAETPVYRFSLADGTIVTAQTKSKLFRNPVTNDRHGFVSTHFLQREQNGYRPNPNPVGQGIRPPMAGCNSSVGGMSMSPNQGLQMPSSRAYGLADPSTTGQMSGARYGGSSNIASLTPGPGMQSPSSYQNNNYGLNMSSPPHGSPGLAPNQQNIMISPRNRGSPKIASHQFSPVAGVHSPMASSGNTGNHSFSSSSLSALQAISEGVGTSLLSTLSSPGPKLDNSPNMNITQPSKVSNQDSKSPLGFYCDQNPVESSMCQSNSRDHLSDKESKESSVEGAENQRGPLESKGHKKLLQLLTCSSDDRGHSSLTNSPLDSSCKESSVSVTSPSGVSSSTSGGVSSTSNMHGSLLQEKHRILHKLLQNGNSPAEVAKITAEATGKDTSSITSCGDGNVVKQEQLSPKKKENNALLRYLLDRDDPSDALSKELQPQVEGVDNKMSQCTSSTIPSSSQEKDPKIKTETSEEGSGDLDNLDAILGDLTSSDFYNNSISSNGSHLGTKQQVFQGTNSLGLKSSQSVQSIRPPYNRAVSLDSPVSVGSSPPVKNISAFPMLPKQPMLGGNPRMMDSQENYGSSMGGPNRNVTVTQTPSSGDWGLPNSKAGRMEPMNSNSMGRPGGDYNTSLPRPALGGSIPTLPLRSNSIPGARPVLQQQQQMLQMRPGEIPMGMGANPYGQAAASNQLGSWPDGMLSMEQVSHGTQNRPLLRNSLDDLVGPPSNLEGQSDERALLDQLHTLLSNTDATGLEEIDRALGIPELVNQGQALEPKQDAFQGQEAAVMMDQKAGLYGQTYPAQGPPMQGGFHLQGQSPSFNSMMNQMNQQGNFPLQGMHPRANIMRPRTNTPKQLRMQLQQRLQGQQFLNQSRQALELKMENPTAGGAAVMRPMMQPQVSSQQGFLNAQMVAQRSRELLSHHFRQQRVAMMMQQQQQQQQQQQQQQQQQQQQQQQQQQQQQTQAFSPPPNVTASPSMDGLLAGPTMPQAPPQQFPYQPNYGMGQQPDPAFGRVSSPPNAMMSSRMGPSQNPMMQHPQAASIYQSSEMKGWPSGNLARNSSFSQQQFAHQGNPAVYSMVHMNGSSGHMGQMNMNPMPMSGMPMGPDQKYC
Sequence of Steroidogenic factor 1 (Homo sapiens) (Q13285 whole entry, looked up, the tested form may be a part): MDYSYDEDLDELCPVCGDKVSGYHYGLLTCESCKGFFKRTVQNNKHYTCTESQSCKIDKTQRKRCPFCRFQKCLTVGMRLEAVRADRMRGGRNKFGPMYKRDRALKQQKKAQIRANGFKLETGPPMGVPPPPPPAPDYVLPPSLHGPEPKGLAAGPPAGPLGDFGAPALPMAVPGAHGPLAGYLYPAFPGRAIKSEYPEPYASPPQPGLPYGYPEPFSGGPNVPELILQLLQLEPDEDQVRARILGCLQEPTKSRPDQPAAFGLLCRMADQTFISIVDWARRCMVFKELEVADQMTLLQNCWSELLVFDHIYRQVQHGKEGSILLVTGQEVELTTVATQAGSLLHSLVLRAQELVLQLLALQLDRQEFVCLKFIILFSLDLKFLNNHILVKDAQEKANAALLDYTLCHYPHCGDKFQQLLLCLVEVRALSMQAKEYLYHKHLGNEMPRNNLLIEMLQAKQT
Sequence of Nuclear receptor subfamily 5 group A member 2 (Homo sapiens) (O00482 whole entry, looked up): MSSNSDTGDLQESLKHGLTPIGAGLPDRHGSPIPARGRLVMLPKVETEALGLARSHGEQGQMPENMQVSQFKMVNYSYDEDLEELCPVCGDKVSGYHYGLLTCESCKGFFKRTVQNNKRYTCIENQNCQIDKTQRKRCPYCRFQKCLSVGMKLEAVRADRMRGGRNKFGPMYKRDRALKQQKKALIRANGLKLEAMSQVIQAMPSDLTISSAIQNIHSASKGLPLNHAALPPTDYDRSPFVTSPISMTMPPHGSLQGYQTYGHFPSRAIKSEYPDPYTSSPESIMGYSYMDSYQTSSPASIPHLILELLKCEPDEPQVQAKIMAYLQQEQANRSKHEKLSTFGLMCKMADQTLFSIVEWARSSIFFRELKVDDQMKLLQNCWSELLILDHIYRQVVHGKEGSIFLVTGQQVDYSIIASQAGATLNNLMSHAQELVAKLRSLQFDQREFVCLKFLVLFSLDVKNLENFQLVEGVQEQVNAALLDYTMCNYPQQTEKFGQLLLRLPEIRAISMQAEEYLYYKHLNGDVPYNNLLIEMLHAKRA
Sequence of Nuclear receptor coactivator 1 (Homo sapiens) (Q15788 whole entry, looked up, the tested form may be a part): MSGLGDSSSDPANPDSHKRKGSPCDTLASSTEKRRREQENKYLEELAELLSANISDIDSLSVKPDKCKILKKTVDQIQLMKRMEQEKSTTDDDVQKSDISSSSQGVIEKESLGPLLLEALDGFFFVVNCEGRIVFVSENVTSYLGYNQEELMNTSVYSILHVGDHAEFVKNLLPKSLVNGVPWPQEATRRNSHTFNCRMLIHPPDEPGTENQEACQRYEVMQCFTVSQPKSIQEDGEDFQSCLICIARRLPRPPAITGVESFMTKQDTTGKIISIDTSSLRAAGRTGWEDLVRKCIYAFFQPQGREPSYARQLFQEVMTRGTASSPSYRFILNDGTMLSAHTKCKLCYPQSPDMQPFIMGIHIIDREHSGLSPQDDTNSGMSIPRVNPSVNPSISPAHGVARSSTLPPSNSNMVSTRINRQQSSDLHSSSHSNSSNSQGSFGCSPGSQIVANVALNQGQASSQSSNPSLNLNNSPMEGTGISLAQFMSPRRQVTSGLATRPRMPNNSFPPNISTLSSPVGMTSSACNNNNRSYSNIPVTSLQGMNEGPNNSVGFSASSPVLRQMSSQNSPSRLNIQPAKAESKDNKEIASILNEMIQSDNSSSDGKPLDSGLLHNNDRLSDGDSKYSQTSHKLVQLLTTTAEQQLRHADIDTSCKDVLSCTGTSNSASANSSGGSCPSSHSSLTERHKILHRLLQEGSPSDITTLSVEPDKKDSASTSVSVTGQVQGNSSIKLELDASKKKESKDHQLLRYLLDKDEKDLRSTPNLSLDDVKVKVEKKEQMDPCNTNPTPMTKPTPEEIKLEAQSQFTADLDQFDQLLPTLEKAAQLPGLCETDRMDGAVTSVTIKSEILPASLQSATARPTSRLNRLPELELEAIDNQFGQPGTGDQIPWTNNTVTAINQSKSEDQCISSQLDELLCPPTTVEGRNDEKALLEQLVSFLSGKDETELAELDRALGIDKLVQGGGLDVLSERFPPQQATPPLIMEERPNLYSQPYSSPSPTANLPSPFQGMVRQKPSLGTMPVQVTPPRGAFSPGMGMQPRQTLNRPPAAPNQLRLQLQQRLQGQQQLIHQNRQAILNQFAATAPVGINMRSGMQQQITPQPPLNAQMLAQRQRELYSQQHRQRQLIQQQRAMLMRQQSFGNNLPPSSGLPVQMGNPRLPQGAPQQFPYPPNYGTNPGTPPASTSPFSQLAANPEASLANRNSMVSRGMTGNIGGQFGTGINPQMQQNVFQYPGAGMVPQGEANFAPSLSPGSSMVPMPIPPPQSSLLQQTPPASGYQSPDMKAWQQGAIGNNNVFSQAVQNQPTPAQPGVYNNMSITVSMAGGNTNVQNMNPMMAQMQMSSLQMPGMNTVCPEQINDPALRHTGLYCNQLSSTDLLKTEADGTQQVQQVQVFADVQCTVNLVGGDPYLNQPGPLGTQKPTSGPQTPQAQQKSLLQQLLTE
Sequence of COUP transcription factor 2 (Homo sapiens) (P24468 whole entry, looked up): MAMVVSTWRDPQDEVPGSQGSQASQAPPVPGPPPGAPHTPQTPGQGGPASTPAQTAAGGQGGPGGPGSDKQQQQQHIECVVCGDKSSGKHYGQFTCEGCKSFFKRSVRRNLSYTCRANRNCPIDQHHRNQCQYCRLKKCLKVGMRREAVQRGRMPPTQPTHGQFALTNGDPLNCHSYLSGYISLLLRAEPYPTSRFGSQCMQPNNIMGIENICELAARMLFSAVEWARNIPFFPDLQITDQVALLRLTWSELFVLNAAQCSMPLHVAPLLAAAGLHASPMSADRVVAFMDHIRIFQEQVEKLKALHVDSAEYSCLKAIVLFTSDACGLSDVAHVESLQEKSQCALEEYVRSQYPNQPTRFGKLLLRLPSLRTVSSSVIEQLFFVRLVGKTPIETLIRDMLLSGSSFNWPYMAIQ

Clc1ccc(C2=Nn3c(nnc3-c3n[nH]c4c3CCC4)SC2)cc1
active: [3] 61.5% | [4] 46.5% | [5] 66.8%
inactive: [1] 28.4% | [2] -31.7% | [6] -54.9%

CCc1ccc(N(CC)c2ncnc3nc[nH]c23)cc1
inactive: [9] 4.69% | [11] -1.24% | [12] 17.4%
active: [1] 50.1% | [2] 33% | [7] 56.7% | [8] 36.9% | [10] 50.7%

CCCOc1ccc(Br)cc1CSC(=N)N
inactive: [1] 17.9% | [3] 9.34%
active: [2] 33.3% | [4] 102% | [5] 53.8% | [6] 83.7%

COC1C(=O)CCC2(CO2)C1(O)C1(C)OC1CC=C(C)C (stereo not drawn)
inactive: [1] 39.3% | [5] 39.6%
active: [2] 40.8% | [3] 33.8% | [4] 43% | [6] 42%

Cc1nnsc1S(=O)c1ccc(Cl)c(Cl)c1 (stereo not drawn)
inactive: [1] 34.3% | [2] 9.36% | [3] 25.5% | [6] 20.8%
active: [4] 64.4% | [5] 66.4%

CCOC(=O)c1c2c(n(-c3ccc(OC)cc3)c1C)C(=O)C(=O)c1ccccc1-2
active: [1] 45.9% | [2] 33.8% | [3] 63% | [4] 66.5% | [5] 63.8% | [6] 50.3%

Cc1ccc(OCCN2CCN(c3ncnc4sc(C)c(C)c34)CC2)cc1
active: [2] 39.1% | [3] 34.8% | [4] 56.1% | [5] 61.3% | [6] 53.9%
inactive: [1] 4.63%

CCN1/C(=C/c2ccc3cc(C)ccc3[n+]2CC)Sc2cc(C)ccc21
active: [2] 64% | [3] 39.8% | [4] 108% | [5] 75.6% | [6] 83.3%
inactive: [1] 26.1%

O=C(N/N=C\c1ccc([N+](=O)[O-])s1)c1cncc(Br)c1
active: [3] 57.4% | [4] 79.7% | [5] 72.9% | [6] 56.9%
inactive: [1] 32.5% | [2] 22.9%

COc1ccc(OC)c2nc3c(C(=O)NCCN(C)C)cccc3nc12
active: [2] 65% | [3] 53.2% | [4] 77.8% | [5] 70.5% | [6] 75.7%
inactive: [1] -25.8%

CC(=NNC(=S)N1CCCC1)c1ccccn1
active: [1] 54.1% | [2] 64.5% | [8] 66.4%

c1ccc(CCNc2nc(-c3ccccn3)nc3ccccc23)cc1
active: [2] 41% | [3] 58.5% | [4] 91.9% | [5] 82.7% | [6] 69.1%
inactive: [1] 22.7%

NC(=O)c1ccc(N2CCN(S(=O)(=O)c3cccs3)CC2)c([N+](=O)[O-])c1
inactive: [1] -7.6% | [3] 21%
active: [2] 34.7% | [4] 64.7% | [5] 63.9% | [6] 46.1%

CCC(C)(C)c1ccc(OCCCC[n+]2ccccc2)c(C(C)(C)CC)c1
inactive: [1] 26.1% | [3] 16.3%
active: [2] 37.4% | [4] 64% | [5] 55.6% | [6] 60.8%

CC1(C)CC[C@]2(C(=O)n3ccnc3)CC[C@]3(C)[C@H](C(=O)C=C4[C@@]5(C)C=C(C#N)C(=O)C(C)(C)[C@@H]5CC[C@]43C)[C@@H]2C1
active: [1] 93.8% | [2] 82% | [8] 93.8%

Nc1cc(Cc2ccccc2)ccc1O
inactive: [1] -9.82% | [2] -12.4% | [3] 9.01% | [4] 25.7% | [5] 33.2% | [6] -10.3%

CCNc1nc(NC(C)(C)C)nc(SC(C(C)=O)C(C)=O)n1
active: [2] 32% | [3] 60.2% | [4] 72.4% | [5] 64.2% | [6] 49.4%
inactive: [1] 23.3%

COc1ccc(-c2cn(-c3ccccc3)c3[n+]2CCS3)cc1
inactive: [1] 15.7% | [3] 18.2%
active: [2] 35.4% | [4] 61.1% | [5] 60.6% | [6] 45.1%

Cc1ccnc(NC(=O)CCCOc2cc(=O)n(C)c3ccccc23)c1
inactive: [1] 3.13% and 25% | [2] -1.88% and -14.4% | [6] 23.5% and 8.09%
active: [3] 61% and 59.3% | [4] 91.4% and 81.7% | [5] 67.8% and 59.8%

CCC1C/C(=C\c2cccnc2)C(=O)/C(=C/c2cccnc2)C1 (stereo not drawn)
inactive: [1] 15.6%
active: [2] 78.6% | [3] 60.2% | [4] 103% | [5] 97.7% | [6] 90.7%

CCOc1ccc(-n2c(-c3ccc(Br)cc3)c[n+]3c2CCCCC3)cc1
active: [4] 104% | [5] 60.1% | [6] 67.5%
inactive: [1] 26.1% | [2] 24.1% | [3] 22.8%

C=CS(=O)(=O)N(Cc1ccccc1Br)[C@H](CO)Cc1ccccc1
inactive: [1] 24.3% | [2] 0.02% | [3] 20.1% | [4] 32.2% | [6] 23.2%
active: [5] 48.7%

CC(=O)c1c(C)[nH]c(C(=O)OCC(=O)Nc2ccc(Cl)cc2[N+](=O)[O-])c1C
active: [2] 38% | [4] 59.6% | [5] 62.2% | [6] 54.5%
inactive: [1] 9.25% | [3] 22%

CCOc1cc(/C=C2\N=C(SC(C)C(N)=O)N(c3ccc(OC(F)F)cc3)C2=O)ccc1O (stereo not drawn)
active: [2] 58% | [3] 59.3% | [4] 65.4% | [5] 73% | [6] 73.1%
inactive: [1] 27.6%

COc1ccc(C(=O)C2CCCN(Cc3cccn3-c3ccc(Cl)cn3)C2)c(OC)c1 (stereo not drawn)
active: [4] 47.7% | [5] 47.4% | [6] 41.2%
inactive: [1] 17.1% | [2] 25.5% | [3] 19%

CCN(C(C)=O)c1cnc(C=NNC(N)=S)c2ccccc12
inactive: [1] 39.5% | [2] 29.1%
active: [3] 78.7% | [4] 75.7% | [5] 69.5% | [6] 69.3%

COc1ccc(-c2c[n+](CC(=O)OC3CC(C)CCC3C(C)C)c3n2CCC3)cc1 (stereo not drawn)
inactive: [1] 22.9% | [3] 20.9%
active: [2] 42.1% | [4] 95.2% | [5] 62.6% | [6] 56.7%

CCOC(=O)C(=CNc1ccc(NC2=NCC(C)S2)cc1)C(=O)OCC (stereo not drawn)
active: [1] 60.3% | [4] 69.1% | [5] 70.9% | [6] 36.8%
inactive: [2] 24.9% | [3] -39.4%

COc1ccc(-c2n(Cc3ccccc3)c3ccccc3[n+]2Cc2ccccc2)cc1
active: [1] 64% | [2] 66.2% | [3] 76.3% | [4] 109% | [5] 90.3% | [6] 94.4%

Cc1cc(C(=O)NC2CCCc3c2cnn3-c2ccc(C)c(C)c2)n(C)n1 (stereo not drawn)
inactive: [1] 21.1%
active: [2] 52.5% | [3] 33.4% | [4] 62% | [5] 57.4% | [6] 67.1%

O=C(N/N=C/c1c(O)ccc2ccccc12)c1[nH]ncc1Br
active: [1] 58.8% | [2] 53.9% | [3] 77.2% | [4] 95.8% | [5] 83.8% | [6] 73.6%

C[n+]1c2n(c3ccccc31)N=C(c1cc(C(C)(C)C)c(O)c(C(C)(C)C)c1)CS2
active: [1] 81.1% | [2] 84.6% | [3] 81.7% | [4] 106% | [5] 95% | [6] 90%

Cc1ccc(S(=O)(=O)Nc2cc(Cl)c(O)c3ncccc23)cc1
active: [3] 48.1% | [4] 72.1% | [5] 62.2% | [6] 62%
inactive: [1] 28.2% | [2] 24.5%

CCN(CC)c1ccc(/C=N/NC(=O)c2cccc(S(=O)(=O)N3CCOCC3)c2)c(O)c1
active: [1] 60% | [2] 61.7% | [3] 79.2% | [4] 96.4% | [5] 82.6% | [6] 64.8%

COc1cc(N(C)C)ccc1C=c1c2ccccc2n2c1cc(-c1ccccc1)[n+]2C
active: [1] 57.7% | [2] 67.2% | [3] 56.9% | [4] 109% | [5] 87.4% | [6] 92.5%

COC(=O)c1ccc(COC(=O)c2[nH]c(C)c(C(C)=O)c2C)o1
active: [4] 54.4% | [6] 41%
inactive: [1] 19.6% | [2] 15.9% | [3] 12.8% | [5] 38.7%

CCCCCc1ccc(OCCCC[n+]2cccc(C)c2)c(CCCCC)c1
inactive: [1] 17.4%
active: [2] 39% | [3] 31.7% | [4] 74.2% | [5] 68.9% | [6] 71.2%

Cc1ccc(C(=O)C[n+]2cc(-c3ccc(C)cc3)n3c2CCCCC3)cc1
active: [2] 53.5% | [3] 38% | [4] 80.2% | [5] 75.7% | [6] 70.4%
inactive: [1] 25.2%

Cc1ccc(NC2=C(N3CCCCC3)C(=O)c3ccccc3C2=O)cc1
inactive: [1] -30.8% | [2] -15% | [3] -37.9% | [4] 12.3% | [5] -5.93% | [6] -11.3%

COc1ccc(-c2n(CC(=O)OC3CC(C)CCC3C(C)C)c3ccccc3[n+]2C)cc1 (stereo not drawn)
active: [1] 57.5% | [2] 61.3% | [3] 59.1% | [4] 110% | [5] 79.5% | [6] 92.9%

N#CC(c1cccc(Cl)c1)c1ccc2c(C(F)(F)F)cc(C(F)(F)F)nc2n1 (stereo not drawn)
active: [1] 59.4% | [2] 84% | [3] 82.3% | [4] 107% | [5] 95.5% | [6] 88.9%

Cn1nccc1C(=O)NC1CCCc2c1cnn2-c1ccc(C(C)(C)C)cc1 (stereo not drawn)
inactive: [1] 15%
active: [2] 49.3% | [3] 42.5% | [4] 63.5% | [5] 69.7% | [6] 58.2%
